Columns and labels:
Assay in all cases: DAPPL (digital affinity profiling via proximity ligation, sequencing); 10 mM Tris-HCl pH 7.5, 50 mM NaCl, 1 mM DTT, 4% glycerol, room temperature, 30 min; GST-TFs on glutathione beads, 16-mer random dsDNA library, 0.1% formaldehyde crosslink after washing; high values mean tight binding
FLI1 = biological target: T1, FLI1 (Homo sapiens, UniProt Q01543 1-452); conditions: protein: recombinant; tags: N-terminal GST; dsDNA, one strand shown
T1 sequence: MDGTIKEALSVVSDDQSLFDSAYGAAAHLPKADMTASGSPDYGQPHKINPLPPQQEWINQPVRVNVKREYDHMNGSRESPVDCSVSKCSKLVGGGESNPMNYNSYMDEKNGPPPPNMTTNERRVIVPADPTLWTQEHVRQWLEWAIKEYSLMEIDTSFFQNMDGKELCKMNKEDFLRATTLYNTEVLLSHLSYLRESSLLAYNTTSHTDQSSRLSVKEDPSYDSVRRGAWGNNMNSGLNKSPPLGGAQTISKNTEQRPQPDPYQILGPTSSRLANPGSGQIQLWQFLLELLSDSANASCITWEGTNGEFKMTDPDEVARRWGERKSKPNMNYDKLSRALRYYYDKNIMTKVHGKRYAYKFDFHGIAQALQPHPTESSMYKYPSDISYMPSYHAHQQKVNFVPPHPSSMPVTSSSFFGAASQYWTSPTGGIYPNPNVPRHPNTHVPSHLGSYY
Outline: (§1)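 After expression in yeast as GST fusions, human transcription factors were bound to glutathione beads, DNA-barcoded and mixed with a tag-only sample. The pools were incubated with 200 nmole of a 16-mer random double-stranded DNA library in Tris/NaCl/DTT/glycerol buffer (30 min, room temperature), washed and crosslinked with 0.1% formaldehyde. Proximity ligation with BsaI/T4 ligase ran for 1 h at 37 °C, before PCR amplification and sequencing on an Illumina NextSeq500. Binding signal is a hexamer's read frequency for a factor divided by its frequency for the tag-only sample.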

ERG = biological target: T2, ERG (Homo sapiens, UniProt P11308 1-479); conditions: protein: recombinant; tags: N-terminal GST; dsDNA, one strand shown
T2 sequence: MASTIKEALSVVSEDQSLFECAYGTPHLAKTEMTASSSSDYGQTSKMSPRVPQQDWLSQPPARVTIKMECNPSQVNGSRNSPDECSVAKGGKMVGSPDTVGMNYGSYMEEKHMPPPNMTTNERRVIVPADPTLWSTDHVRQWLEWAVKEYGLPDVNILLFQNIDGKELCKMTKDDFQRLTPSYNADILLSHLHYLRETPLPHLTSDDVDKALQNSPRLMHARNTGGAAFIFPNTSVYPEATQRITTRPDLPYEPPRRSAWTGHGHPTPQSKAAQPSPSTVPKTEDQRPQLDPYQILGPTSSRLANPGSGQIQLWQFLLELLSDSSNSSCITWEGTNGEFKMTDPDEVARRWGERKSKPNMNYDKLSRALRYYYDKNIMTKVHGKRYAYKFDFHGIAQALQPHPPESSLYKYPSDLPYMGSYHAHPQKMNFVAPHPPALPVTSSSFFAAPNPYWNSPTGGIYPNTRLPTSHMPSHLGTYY
Outline: as §1

ELF1 = ELF1 (Homo sapiens, UniProt P32519 1-619); conditions: protein: recombinant; tags: N-terminal GST; dsDNA, one strand shown
ELF1, sequence (P32519 whole entry): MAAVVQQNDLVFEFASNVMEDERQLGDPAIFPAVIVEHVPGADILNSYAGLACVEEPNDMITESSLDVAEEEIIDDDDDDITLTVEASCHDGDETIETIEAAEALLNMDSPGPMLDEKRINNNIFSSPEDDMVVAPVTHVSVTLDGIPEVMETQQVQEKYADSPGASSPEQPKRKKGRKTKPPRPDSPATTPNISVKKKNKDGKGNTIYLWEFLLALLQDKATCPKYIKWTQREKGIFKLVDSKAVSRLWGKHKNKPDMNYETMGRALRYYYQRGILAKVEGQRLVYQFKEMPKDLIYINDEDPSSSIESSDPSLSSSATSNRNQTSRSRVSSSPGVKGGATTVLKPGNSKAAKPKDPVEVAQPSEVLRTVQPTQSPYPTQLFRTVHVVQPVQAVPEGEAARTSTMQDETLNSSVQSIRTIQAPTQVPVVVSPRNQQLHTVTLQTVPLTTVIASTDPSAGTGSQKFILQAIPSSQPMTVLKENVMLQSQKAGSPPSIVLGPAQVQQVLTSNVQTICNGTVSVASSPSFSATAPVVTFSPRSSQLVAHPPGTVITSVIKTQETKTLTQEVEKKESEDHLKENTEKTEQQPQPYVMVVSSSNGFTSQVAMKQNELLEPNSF
Outline: as §1

EHF = biological target: T3, EHF (Homo sapiens, UniProt Q9NZC4 1-300); conditions: protein: recombinant; tags: N-terminal GST; dsDNA, one strand shown
T3 sequence: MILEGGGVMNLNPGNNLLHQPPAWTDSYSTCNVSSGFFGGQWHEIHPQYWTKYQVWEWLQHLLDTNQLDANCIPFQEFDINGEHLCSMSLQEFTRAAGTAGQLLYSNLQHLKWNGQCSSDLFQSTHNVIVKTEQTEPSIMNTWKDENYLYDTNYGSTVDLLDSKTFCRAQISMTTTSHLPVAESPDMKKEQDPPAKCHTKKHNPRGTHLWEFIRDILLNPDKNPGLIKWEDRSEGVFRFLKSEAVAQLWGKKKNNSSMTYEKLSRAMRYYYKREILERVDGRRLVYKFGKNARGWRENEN
Outline: as §1

SPI1 = SPI1 (Homo sapiens, UniProt P17947 1-270); conditions: protein: recombinant; tags: N-terminal GST; dsDNA, one strand shown
Outline: as §1

SPIB = SPIB (Homo sapiens, UniProt Q01892 1-262); conditions: protein: recombinant; tags: N-terminal GST; dsDNA, one strand shown
SPIB, sequence (Q01892 whole entry): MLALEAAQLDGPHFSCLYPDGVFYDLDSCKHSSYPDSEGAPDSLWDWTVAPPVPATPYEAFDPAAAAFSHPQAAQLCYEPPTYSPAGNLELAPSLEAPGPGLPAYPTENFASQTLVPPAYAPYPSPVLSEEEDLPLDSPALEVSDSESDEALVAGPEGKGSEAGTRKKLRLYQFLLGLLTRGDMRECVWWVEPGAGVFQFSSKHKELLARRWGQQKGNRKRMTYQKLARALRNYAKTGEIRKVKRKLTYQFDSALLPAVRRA
Outline: as §1

FEV = biological target: T4, FEV (Homo sapiens, UniProt Q99581 1-238); conditions: protein: recombinant; tags: N-terminal GST; dsDNA, one strand shown
T4 sequence: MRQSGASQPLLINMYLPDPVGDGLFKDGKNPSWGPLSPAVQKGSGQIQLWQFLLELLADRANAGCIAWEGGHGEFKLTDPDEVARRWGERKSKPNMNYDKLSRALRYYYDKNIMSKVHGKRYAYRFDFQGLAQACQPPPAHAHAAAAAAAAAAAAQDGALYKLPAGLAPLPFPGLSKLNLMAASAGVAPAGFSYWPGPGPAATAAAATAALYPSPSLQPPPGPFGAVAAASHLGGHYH
Outline: as §1

ETV5 = ETV5 (Homo sapiens, UniProt P41161 1-510); conditions: protein: recombinant; tags: N-terminal GST; dsDNA, one strand shown
ETV5, sequence (P41161 whole entry): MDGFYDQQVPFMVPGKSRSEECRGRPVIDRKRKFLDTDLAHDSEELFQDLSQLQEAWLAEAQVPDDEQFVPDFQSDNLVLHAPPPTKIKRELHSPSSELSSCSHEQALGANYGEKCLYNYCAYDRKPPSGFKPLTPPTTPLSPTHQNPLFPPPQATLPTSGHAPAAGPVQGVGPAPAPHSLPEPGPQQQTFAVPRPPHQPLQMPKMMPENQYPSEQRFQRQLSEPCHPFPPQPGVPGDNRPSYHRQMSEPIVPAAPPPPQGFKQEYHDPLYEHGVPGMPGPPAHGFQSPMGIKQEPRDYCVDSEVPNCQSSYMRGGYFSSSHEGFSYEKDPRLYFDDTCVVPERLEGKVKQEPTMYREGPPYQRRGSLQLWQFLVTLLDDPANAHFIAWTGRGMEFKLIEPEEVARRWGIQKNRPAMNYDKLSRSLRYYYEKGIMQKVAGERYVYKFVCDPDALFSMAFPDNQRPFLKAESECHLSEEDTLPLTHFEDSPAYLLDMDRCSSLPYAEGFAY
Outline: as §1

HSF1 = HSF1 (Homo sapiens, UniProt Q00613 1-529); conditions: protein: recombinant; tags: N-terminal GST; chain copies: 3; dsDNA, one strand shown
HSF1, sequence (Q00613 whole entry): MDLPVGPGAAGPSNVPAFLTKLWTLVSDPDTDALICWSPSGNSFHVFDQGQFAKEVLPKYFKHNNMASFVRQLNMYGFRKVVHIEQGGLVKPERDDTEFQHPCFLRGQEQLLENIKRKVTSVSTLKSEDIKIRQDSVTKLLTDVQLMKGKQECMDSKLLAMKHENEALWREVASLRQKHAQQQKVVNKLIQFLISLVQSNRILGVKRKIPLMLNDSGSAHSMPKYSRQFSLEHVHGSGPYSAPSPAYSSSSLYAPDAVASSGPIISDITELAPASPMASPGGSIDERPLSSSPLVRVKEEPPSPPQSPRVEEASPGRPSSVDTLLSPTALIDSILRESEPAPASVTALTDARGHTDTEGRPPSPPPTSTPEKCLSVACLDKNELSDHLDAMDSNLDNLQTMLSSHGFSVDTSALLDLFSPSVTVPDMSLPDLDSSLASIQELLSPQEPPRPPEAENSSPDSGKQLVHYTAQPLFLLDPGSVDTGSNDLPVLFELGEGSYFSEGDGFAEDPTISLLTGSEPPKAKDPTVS
Outline: as §1

SPIC = biological target: T5, SPIC (Homo sapiens, UniProt Q8N5J4 1-248); conditions: protein: recombinant; tags: N-terminal GST; dsDNA, one strand shown
T5 sequence: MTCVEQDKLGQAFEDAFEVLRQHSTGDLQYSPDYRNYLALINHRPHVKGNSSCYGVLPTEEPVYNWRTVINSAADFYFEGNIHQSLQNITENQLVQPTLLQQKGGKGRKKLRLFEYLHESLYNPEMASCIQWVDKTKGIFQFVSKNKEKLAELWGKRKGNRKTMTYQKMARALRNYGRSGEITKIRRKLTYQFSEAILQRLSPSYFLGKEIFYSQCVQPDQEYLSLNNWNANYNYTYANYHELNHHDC
Outline: as §1

ELF4 = ELF4 (Homo sapiens, UniProt Q99607 1-663); conditions: protein: recombinant; tags: N-terminal GST; dsDNA, one strand shown
ELF4, sequence (Q99607 whole entry): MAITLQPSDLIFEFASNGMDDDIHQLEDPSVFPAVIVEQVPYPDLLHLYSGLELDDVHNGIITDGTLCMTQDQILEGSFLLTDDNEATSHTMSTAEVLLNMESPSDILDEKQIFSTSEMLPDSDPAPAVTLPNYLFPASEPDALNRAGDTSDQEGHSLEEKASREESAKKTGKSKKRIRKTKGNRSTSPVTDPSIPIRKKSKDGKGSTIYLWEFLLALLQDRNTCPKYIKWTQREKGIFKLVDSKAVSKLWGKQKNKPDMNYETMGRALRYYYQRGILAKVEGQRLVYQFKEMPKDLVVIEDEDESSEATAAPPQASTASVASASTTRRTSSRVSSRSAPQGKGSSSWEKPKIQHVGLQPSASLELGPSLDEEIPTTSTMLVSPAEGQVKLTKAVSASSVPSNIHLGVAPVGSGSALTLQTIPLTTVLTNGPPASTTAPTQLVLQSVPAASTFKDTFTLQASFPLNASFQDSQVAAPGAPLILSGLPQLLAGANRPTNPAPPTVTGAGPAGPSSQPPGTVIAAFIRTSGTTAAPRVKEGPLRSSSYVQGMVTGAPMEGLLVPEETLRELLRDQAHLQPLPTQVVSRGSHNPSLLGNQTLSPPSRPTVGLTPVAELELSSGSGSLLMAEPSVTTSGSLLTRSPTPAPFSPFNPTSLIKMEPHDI
Outline: as §1

ELK4 = biological target: T6, ELK4 (Homo sapiens, UniProt P28324-2 1-405); conditions: protein: recombinant; tags: N-terminal GST; dsDNA, one strand shown
T6 sequence: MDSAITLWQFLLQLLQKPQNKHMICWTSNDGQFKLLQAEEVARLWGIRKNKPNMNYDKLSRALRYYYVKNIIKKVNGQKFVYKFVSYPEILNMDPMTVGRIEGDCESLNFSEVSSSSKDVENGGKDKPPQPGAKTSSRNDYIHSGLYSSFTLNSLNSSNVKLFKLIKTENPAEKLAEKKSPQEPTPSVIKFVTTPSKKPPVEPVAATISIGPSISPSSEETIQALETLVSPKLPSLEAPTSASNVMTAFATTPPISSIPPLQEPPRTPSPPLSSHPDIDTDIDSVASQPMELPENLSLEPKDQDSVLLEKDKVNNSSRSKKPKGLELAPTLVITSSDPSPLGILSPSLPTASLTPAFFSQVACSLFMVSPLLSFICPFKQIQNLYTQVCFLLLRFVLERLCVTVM
Outline: as §1

ETV2 = biological target: T7, ETV2 (Homo sapiens, UniProt O00321 1-342); conditions: protein: recombinant; tags: N-terminal GST; dsDNA, one strand shown
T7 sequence: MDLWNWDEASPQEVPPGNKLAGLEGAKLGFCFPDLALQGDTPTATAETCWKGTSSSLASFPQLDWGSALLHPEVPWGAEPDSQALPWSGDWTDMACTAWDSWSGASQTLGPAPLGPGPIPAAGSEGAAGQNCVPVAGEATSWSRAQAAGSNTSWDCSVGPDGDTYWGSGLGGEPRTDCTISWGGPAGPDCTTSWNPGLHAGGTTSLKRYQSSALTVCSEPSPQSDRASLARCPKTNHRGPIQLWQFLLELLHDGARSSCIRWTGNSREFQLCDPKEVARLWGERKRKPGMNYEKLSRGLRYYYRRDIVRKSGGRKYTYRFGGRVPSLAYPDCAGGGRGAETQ
Outline: as §1

CRX = CRX (Homo sapiens, UniProt O43186 1-299); conditions: protein: recombinant; tags: N-terminal GST; dsDNA, one strand shown
CRX, sequence (O43186 whole entry): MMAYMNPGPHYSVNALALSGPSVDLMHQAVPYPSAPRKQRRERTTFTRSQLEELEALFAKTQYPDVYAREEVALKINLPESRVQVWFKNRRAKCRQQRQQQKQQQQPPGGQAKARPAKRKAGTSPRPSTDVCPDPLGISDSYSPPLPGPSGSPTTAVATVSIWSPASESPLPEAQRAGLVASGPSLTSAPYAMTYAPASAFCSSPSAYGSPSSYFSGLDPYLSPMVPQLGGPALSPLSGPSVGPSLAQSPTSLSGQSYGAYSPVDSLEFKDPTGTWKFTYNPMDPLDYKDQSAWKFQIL
Outline: as §1

ETV1 = ETV1 (Homo sapiens, UniProt P50549 1-477); conditions: protein: recombinant; tags: N-terminal GST; dsDNA, one strand shown
ETV1, sequence (P50549 whole entry): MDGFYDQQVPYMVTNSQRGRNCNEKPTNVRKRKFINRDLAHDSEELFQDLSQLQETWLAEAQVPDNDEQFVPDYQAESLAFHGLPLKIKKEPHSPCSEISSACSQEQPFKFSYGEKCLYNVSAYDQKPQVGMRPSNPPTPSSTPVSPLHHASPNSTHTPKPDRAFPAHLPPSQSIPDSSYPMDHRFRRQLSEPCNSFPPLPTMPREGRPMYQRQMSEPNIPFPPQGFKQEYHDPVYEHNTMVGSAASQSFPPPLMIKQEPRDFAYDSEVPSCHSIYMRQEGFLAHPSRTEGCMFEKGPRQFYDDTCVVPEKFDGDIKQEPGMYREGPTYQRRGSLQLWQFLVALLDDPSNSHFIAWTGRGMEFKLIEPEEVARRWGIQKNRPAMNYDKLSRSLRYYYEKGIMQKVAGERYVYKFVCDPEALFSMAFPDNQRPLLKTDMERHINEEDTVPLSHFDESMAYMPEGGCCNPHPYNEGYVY
Outline: as §1

CGAAAT
binding signal (FLI1): 1.05 fold enrichment (6-mer frequency, TF over GST control) | binding signal (ERG): 1.02 fold enrichment (6-mer frequency, TF over GST control) | binding signal (ELF1): 1.01 fold enrichment (6-mer frequency, TF over GST control) | binding signal (EHF): 1.07 fold enrichment (6-mer frequency, TF over GST control) | binding signal (SPI1): 1.09 fold enrichment (6-mer frequency, TF over GST control) | binding signal (SPIB): 1.07 fold enrichment (6-mer frequency, TF over GST control) | binding signal (FEV): 1 fold enrichment (6-mer frequency, TF over GST control) | binding signal (ETV5): 1 fold enrichment (6-mer frequency, TF over GST control) | binding signal (HSF1): 1.4 fold enrichment (6-mer frequency, TF over GST control) | binding signal (SPIC): 1.01 fold enrichment (6-mer frequency, TF over GST control) | binding signal (ELF4): 1.01 fold enrichment (6-mer frequency, TF over GST control) | binding signal (ELK4): 1.18 fold enrichment (6-mer frequency, TF over GST control) | binding signal (ETV2): 1.06 fold enrichment (6-mer frequency, TF over GST control) | binding signal (CRX): 1.07 fold enrichment (6-mer frequency, TF over GST control) | binding signal (ETV1): 1.02 fold enrichment (6-mer frequency, TF over GST control)
